Bioassay records as filed in PubChem.
KB-3-1 cytotox = KB-3-1 parental cell cytotoxicity. Potency, µM (series often up to 46.1 µM), most hits filed as cytotoxic. AID 1347075. KB-3-1 viability, CellTiter-Glo ATP luminescence, 72 h. 1.4% of 400,000 active; further: on the % scale 0 is the no-effect control and ±100 the full control effect; nearly all actives have a fitted effect of over 60% in size
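Here the drug-naive KB-3-1 line serves as comparator for MDR sub-line selectivity; cells received compound titrations, 72 h at 37 °C, then CellTiter-Glo readout.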
MCF10A rereplic = DNA re-replication induction in MCF 10a cells; MCF 10A DNA re-replication, Hoechst nuclear intensity, 48 h; Potency, µM (titrated, usually from 46.1 µM), for the others: top-dose activity, positive = re-replication, usual class: activators; 2.9% of 350,000 active; further: % of control where 0% means no effect; nearly all actives have a fitted effect of over 50% in size
Gal4-VP16 FLuc = counter-screen for ROR gamma inhibitors: Gal4-VP16 reporter | Drosophila S2 Gal4-VP16 UAS-luciferase, luminescence, 20 h | Potency, µM (highest dose often 53.6 µM), for the others: at the top dose activity, negative = inhibition, hits mostly inhibitors | 3.5% of 310,000 active;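 further: Gal4-VP16 expression switched on by copper sulfate through the metallothionein promoter; on the % scale 0 is the no-effect control and ±100 the full control effect; nearly all actives have a fitted effect of over 50% in size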
KB-V1 cytotox = KB-V1 MDR subline cytotoxicity | Potency, µM (titrated, usually from 46.1 µM), hits mostly cytotoxic | KB-V1 MDR cells viability, CellTiter-Glo, 72 h | 3.4% of 400,000 active | AID 1347076; further: on the % scale 0 is the no-effect control and ±100 the full control effect; nearly all actives have a fitted effect of over 60% in size
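Luminescent ATP read-out (CellTiter-Glo, 10 min) measures survival of drug-selected KB-V1 MDR cells after 72 h, 37 degrees C compound exposure. Medium: phenol-red-free DMEM, 10% FBS. Values from fitted concentration-response curves.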
SW480 rereplic = induces DNA re-replication in SW480 colon adenocarcinoma cells; SW480 DNA re-replication, Hoechst DNA content imaging, 48 h; Potency, µM (top dose mostly 46.1 µM), inactives show top-dose re-replication activation, actives largely listed as activators; 1.8% of 340,000 active; AID 624297; further: % of control where 0% means no effect; nearly all actives have a fitted effect of over 55% in size
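Compounds, transferred as 23 nL by pin tool, were incubated with cells for 48 hr; DNA content per nucleus was then quantified by Hoechst staining and fluorescence plate imaging.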
RORgamma inh = ROR gamma (mouse) transcription inhibition; P51450; Drosophila S2 Gal4-RORgamma UAS-luciferase reporter, 20 h; Potency, µM (titrated, usually from 53.6 µM), without a hit: at the highest dose activity change, negative = inhibition, actives largely listed as inhibitors; 5.4% of 310,000 active; AID 2551; further: on the % scale 0 is the no-effect control and ±100 the full control effect; nearly all actives have a fitted effect of over 60% in size
Target sequence (P51450 whole entry, looked up, the tested form may be a part): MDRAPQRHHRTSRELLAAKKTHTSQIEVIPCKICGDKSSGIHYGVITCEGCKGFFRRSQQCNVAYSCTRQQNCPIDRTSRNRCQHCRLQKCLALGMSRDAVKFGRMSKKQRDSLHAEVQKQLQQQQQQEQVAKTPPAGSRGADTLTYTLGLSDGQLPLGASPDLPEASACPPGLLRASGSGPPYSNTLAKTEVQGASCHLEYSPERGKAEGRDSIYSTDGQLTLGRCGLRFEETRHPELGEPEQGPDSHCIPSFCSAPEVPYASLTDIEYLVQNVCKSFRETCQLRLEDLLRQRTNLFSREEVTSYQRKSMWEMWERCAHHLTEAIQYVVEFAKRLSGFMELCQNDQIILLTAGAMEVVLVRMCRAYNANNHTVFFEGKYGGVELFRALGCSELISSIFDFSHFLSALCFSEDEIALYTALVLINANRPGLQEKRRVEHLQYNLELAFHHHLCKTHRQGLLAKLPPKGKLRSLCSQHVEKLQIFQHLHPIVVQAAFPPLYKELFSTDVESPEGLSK
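Stable Schneider cell line, Gal4 DNA-binding domain fused to ROR gamma, UAS-luciferase. Cmpd 1 hr RT → CuSO4 700 uM final → 20 hr RT → luciferase reagent 10 min → luminescence.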
An asterisk follows results filed as active; i = inactive; ? = inconclusive; / = not tested or not shown. The list is not random: actives were taken first. Their share in the collection is about 10%. The call rests on the fitted dose curve; in most records, active means well fitted curve in the direction sought with a large enough effect; inconclusive means small, poorly fitted or top-dose-only effect, or another doubt; inactive means no such curve, though single readings can be large; an effect the other way counts as inactive or inconclusive. Potency means the concentration at half of the fitted maximal effect.

SMILES	KB-3-1 cytotox	MCF10A rereplic	Gal4-VP16 FLuc	KB-V1 cytotox	SW480 rereplic	RORgamma inh
O=C(NCCc1ccccc1)C1(c2cccs2)CCOCC1	i	/	/	i	/	/
Cc1cc2nc(N=C(N)N)nc(C)c2cc1C	i	?	-13.1%	i	18.4µM*	6.9%
Cc1ccc(-c2noc(C3CC(=O)N(c4ccc5c(c4)OCCO5)C3)n2)cc1 (configuration not stated)	i	/	/	i	/	/
Cc1ccc2c(c1)C(=O)C(=O)N2CC(=O)Nc1ccccc1NC(=O)c1ccccn1	?	13µM*	-15.0%	i	18.4µM*	-25.9%
CC(NC(=O)Nc1cc(Cl)ccc1Cl)c1c(-n2cccc2)sc2c1CCCC2 (configuration not stated)	i	/	/	i	/	/
c1cnc2ncc3sccc3c2c1	i	-6.6%	-5.2%	i	16.4µM*	49.2%
COc1ccc(CCCNC(=O)C2Cc3c(-c4cccc(C(C)=O)c4)ccnc3O2)cc1 (configuration not stated)	6.51µM*	/	/	20.6µM*	/	/
COc1ccccc1NC(=O)NNC(=O)C(C)Oc1ccc2ccccc2c1 (configuration not stated)	i	3.8%	-2.7%	i	3.3%	1.8%
CC(C)(C)c1ccc(S(=O)(=O)c2cn(CC(=O)Nc3ccccc3)c3ccccc3c2=O)cc1	i	/	/	i	/	/
CCOc1ccc(CCNC(=O)Nc2ccccc2C)cc1OCC	i	-0.4%	-5.0%	?	-5.3%	-8.5%
O=C(NCc1n[nH]c(=S)n1-c1cccc(Cl)c1)c1cccs1	?	-35.4%	0.3%	i	23.7%	-2.4%
Cc1ccc(C)c(-c2cc(C(=O)Nc3sc(C)c(C)c3C(N)=O)c3ccccc3n2)c1	?	?	-4.3%	4.11µM*	22.1%	15.9%
Cc1nc(-c2ccc(C)c(S(=O)(=O)N3CCC(C(=O)NCc4ccc(Cl)cc4)CC3)c2)no1	i	/	/	i	/	/
Cc1c(C(=O)Nc2cccc(C(F)(F)F)c2)oc2ccc3c(c12)C(=O)CC(C)(C)O3	i	/	/	?	/	/
COCCNc1nc(NCc2cc(-c3ccc(OC)cc3)no2)c2sccc2n1	?	/	/	18.4µM*	/	/
COc1ccc(-n2c3c(cc(-c4nc(-c5ccc(Cl)cc5)cs4)c2=O)C(=O)CC(C)(C)C3)cc1	i	/	/	i	/	/
CCn1nc(C)c(CCN(C)C(=O)Nc2cc(C)cc(C)c2)c1C	i	/	/	i	/	/
CCc1ccc(Nc2n[n+](-c3ccccc3)c(-c3c(Cl)cccc3Cl)s2)cc1	23.1µM*	?	?	?	?	11.2µM*
O=C(OC[C@@H]1O[C@@](O)(COC(=O)c2cccnc2)[C@H](OC(=O)c2cccnc2)[C@H]1OC(=O)c1cccnc1)c1cccnc1	/	5.6%	5.9%	/	-0.7%	1.4%
COc1ccc(NC(=O)/C(=C/c2cccs2)NC(=O)c2ccco2)cc1	i	-31.7%	-20.7%	i	-1.6%	-0.6%
CC(=O)Nc1cccc(NC(=S)Nc2cccc3ccccc23)c1	i	-27.7%	?	i	0.4%	12.6µM*
COC(=O)C1=C(C)NC(=O)C1(NC(=O)c1ccc(Cl)cc1)C(F)(F)F (configuration not stated)	i	/	/	i	/	/
Cc1cc(C(=O)CN2C(=O)C(=O)N(Cc3ccccc3)C2=O)c(C)n1CC1COc2ccccc2O1 (configuration not stated)	i	4.61µM*	-14.8%	i	14.1%	?
O=C(Cc1ccc(F)cc1)N1CCN(c2ccc([N+](=O)[O-])cc2)CC1	i	1.9%	6.1%	i	1.7%	?
CCc1nnc(NC(=O)C2CCN(c3nccc(C)n3)CC2)s1	i	-0.9%	0.1%	16.4µM*	-5.3%	-0.4%
SMILES	KB-3-1 cytotox	MCF10A rereplic	Gal4-VP16 FLuc	KB-V1 cytotox	SW480 rereplic	RORgamma inh
Cc1nn(-c2ccccc2)c(C)c1/C=N/n1c(-c2ccc(C(C)(C)C)cc2)n[nH]c1=S	?	?	-11.2%	i	10.6%	2.24µM*
C/C(=N\NC(=O)COc1cccc(C)c1)c1ccc2ccccc2c1O	?	13µM*	3.98µM*	i	23.1µM*	4.47µM*
Cc1ccc(C(=O)Nc2ncc(Cc3ccc(F)cc3)s2)o1	5.8µM*	?	?	9.2µM*	-2.1%	?
N[C@@H](C(=O)O)c1ccc(C(=O)O)c(C(=O)O)c1	/	/	-3.2%	/	/	-2.4%
O=C(Nc1ccccn1)C1(c2ccccc2)CCCC1	i	-7.4%	20µM*	i	-4.1%	-11.7%
COc1ccc(OC)c(N(CC(=O)N2CCN(c3cc(Cl)ccc3C)CC2)S(C)(=O)=O)c1	i	9.4%	1.3%	23.1µM*	-1.9%	13.3%
Cc1ccc(NC(=O)C2(c3ccccc3)CC2(Cl)Cl)cc1C (configuration not stated)	i	20.6µM*	-4.0%	i	4.3%	26.3%
CCOC(=O)c1c(NC(=O)/C=C/c2ccccc2)sc2c1CCCC2	i	/	/	?	/	/
O=C(O)CCCc1ccc2ccc3cccc4ccc1c2c34	i	16.4µM*	-21.4%	i	4.5%	-7.2%
CC(C)(C)CC(=O)NC(=S)Nc1ccccc1[N+](=O)[O-]	i	-0.1%	?	i	5.3%	6.31µM*
O=C(NC(=S)N1CCCCCC1)c1ccc(Cl)cc1Cl	i	11.5%	1µM*	i	-2.8%	0.355µM*
O=C(O)c1c(C(=O)O)c2ccccc2[nH]c1=O	/	/	-6.3%	/	/	13.2%
CCN(CC)c1ccc(SS(=O)(=O)O)cc1	?	-3.3%	-6.4%	?	3.7%	-8.0%
CC1C/C(=C/c2cccn2C)C(=O)/C(=C/c2cccn2C)C1 (configuration not stated)	i	4.61µM*	?	i	?	12.6µM*
COc1ccc(NS(=O)(=O)c2ccccc2C(=O)O)cc1	?	/	/	i	/	/
CCOC(=O)C(CCc1ccccc1)NC(C)C(=O)N1Cc2cc(OC)c(OC)cc2CC1C(=O)O (configuration not stated)	/	12.3%	3.2%	/	1.7%	-9.9%
Cc1ccc(N=Nc2ccc(O)c3ncccc23)cc1C	?	7.7%	0.501µM*	i	?	0.141µM*
Cc1ccc(-c2cn(-c3ccc(OC(F)F)cc3)c3[n+]2CCCCC3)cc1	i	5.1%	-19.7%	i	-1.1%	37.1%
CNC1CC(N)[C@H](O)[C@@H](O[C@@H]2OC(CO)C3OC4(OC(C(N)CO)C(O)C(O)C4O)O[C@@H]3[C@H]2O)C1O (some centres not stated)	/	27.6%	-1.1%	/	-1.5%	-5.1%
